Source: PubChem BioAssay
Rows were chosen to be rich in hits. Some 19% of all compounds tested hit in one or more screens of this group.
TDP1 cell CPT = DT40-hTDP1 cell growth loss with CPT; chicken DT40 Tdp1-/-;hTDP1 cells + 20 nM CPT, ATP luminescence, 48 h; Potency, µM (titrated, usually from 46.2 µM), for inactives: at the top dose activity change, negative = growth inhibition, usual class: inhibitors; 12% of 420,000 active; further: potency means the concentration at half of the fitted maximal effect; on the % scale 0 is the no-effect control and ±100 the full control effect; nearly all actives have a fitted effect of over 55% in size
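Chicken DT40 Tdp1-/- cells complemented with human TDP1, 400 cells/well, exposed to compounds plus 20 nM camptothecin for at least 48 h at 37 C; viability read as ATP content by CellTiter-Glo luminescence.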
IL-1B inflam inh = blocks inflammasome-driven IL-1 beta release | activity change, % at 57.5 µM | THP-1 LPS/ATP IL-1B secretion, AlphaLISA, 16 h; stronger effect = lower value | 4.7% of 360,000 active; in the data active means activity change below about -50%; inconclusive means mostly about -30% to -49%; further: on the % scale 0 is the no-effect control and ±100 the full control effect
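Secreted IL-1B measured by AlphaLISA bead assay after 16 h compound exposure of THP-1 cells; compounds (final up to 57.5 uM) added 1 h before LPS (250 ng/mL) and ATP (1.25 mM) stimulation; lower signal means less secretion.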
DT40 TDP1 no CPT = qHTS for Inhibitors of human tyrosyl-DNA phosphodiesterase 1 (TDP1): qHTS in cells in absence of CPT; DT40 Tdp1-/- hTDP1 cells, no CPT, ATP luminescence, 48 h; Potency, µM (titrated, usually from 46.2 µM), for inactives: at the highest dose activity change, negative = growth inhibition, usual class: inhibitors; 15% of 420,000 active; AID 686978, 2013; further: potency means the concentration at half of the fitted maximal effect; on the % scale 0 is the no-effect control and ±100 the full control effect; nearly all actives have a fitted effect of over 55% in size
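No-CPT arm: Tdp1-/-;hTDP1 DT40 cells (400/well) plus compounds, incubated ≥48 hr at 37 °C. Readout CellTiter-Glo luminescence.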
TGFb inhibitor = inhibitors of TGF-b signaling; HepG2 CAGA-GFP TGF-b/SMAD3 reporter, GFP fluorescence, 18 h; TGF-beta stimulated, 500 pg/mL final; Potency, µM (highest dose often 46.1 µM), for inactives: top-dose activity, negative = inhibition, hits mostly inhibitors; 1.2% of 410,000 active; further: potency means the concentration at half of the fitted maximal effect; on the % scale 0 is the no-effect control and ±100 the full control effect; nearly all actives have a fitted effect of over 65% in size
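Inhibition was scored as loss of TGF-beta-induced (500 pg/mL final, 18 hours, 37 degrees C) GFP in HEPG2 cells carrying a CAGA-GFP reporter, in DMEM with 1% FBS. Well GFP was summed per cell; Activity was normalised to unstimulated and stimulated DMSO wells, then concentration-response fitting.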
S-ASM inh = blocks human secretory acid sphingomyelinase; Potency, µM (doses to about 57.5 µM), for inactives: at the highest dose activity change, negative = inhibition, actives largely listed as inhibitors; placental ASM, HMU-PC fluorogenic substrate, 60 min; P17405; 0.006% of 340,000 active; further: potency means the concentration at half of the fitted maximal effect
Target sequence (P17405 47-631 limits assumed): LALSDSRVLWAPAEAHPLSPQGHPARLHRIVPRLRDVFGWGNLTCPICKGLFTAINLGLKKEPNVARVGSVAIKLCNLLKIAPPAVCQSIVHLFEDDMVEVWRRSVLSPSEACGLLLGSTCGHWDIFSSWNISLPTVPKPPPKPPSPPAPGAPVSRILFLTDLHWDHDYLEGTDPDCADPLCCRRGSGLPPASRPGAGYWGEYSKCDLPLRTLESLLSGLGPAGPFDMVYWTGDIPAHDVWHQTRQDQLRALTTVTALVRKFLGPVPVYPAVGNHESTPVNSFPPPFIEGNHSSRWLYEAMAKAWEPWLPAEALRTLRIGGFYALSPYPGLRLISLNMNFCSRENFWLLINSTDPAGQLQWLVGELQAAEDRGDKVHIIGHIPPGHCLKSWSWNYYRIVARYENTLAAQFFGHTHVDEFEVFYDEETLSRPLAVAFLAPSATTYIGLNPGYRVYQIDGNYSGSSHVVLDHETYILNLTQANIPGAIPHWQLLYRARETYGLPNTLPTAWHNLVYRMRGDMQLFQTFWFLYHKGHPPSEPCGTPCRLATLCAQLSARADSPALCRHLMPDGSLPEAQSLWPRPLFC
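HMU-PC0 cleavage (9 uM final) by human placental ASM, 60 min at 37 °C following 10 min compound exposure at RT; stopped at pH 10, fluorescence Ex 386/Em 447 nm.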
HepG2 viability = counter-screen for TGF-b inhibitors: cytotoxicity in HepG2 cells. 0.76% of 410,000 active. Potency, µM (series often up to 46.1 µM), inactives show top-dose activity change, negative = cytotoxicity, hits mostly cytotoxic. HepG2 CAGA-GFP viability, ATP luminescence, 18 h; further: potency means the concentration at half of the fitted maximal effect
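CellTiter-Glo luminescence gave cytotoxicity after 18 hours at 37 degrees C. The cells were HepG2 CAGA-GFP in 1% FBS DMEM, stimulated with 500 pg/mL TGF-beta after compound addition. %Activity was normalised to no-cell wells (complete cell-killing) and DMSO (no toxicity), and curves were fitted and classified.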
* marks the source's active call; other numbers are inactive results; i = inactive; ? = inconclusive; nt = no result shown; ! = a repeat was not active; [ ] = remark or other dose. Unless noted, the call rests on the fitted dose curve; in most records, active means well fitted curve in the direction sought with a large enough effect; inconclusive means small, poorly fitted or top-dose-only effect, or another doubt; inactive means no such curve, though single readings can be large; an effect the other way counts as inactive or inconclusive.

SMILES	TDP1 cell CPT	IL-1B inflam inh	DT40 TDP1 no CPT	TGFb inhibitor	S-ASM inh	HepG2 viability
Cc1ccc(-n2c(O)c(C=Nc3ccc(S(N)(=O)=O)cc3)c(=O)[nH]c2=O)cc1	-7.7%	14.7	2.6%	10.3%	2.7%	-5.2%
O=C1c2ccccc2-n2nnc(-c3ccccc3)c2C2c3ccccc3CCN12 (stereo unspecified)	16.4µM*	52.0	7.31µM*	-19.6%	nt	-14.9%
COc1ccc(CNc2oc(-c3cccc4ccccc34)nc2P(=O)(OC)OC)cc1	?	-23.9	?	?	i	-7.4%
C=CCN(CC(=O)c1sc(C(=O)OCC)nc1C)c1cccc(Br)c1	?	26.4	?	-7.6%	-18.0%	-1.8%
Cc1ccc(-n2c(C)nc3ccccc3c2=O)cc1C	?	28.5	14.6µM*	-26.4%	-0.2%	-20.6%
CNC(=O)Oc1ccccc1OC(C)C	?	-0.7	-11.0%	-8.8%	1.3%	-5.3%
COc1ccc(CNS(=O)(=O)c2cc3c(cc2C)N(C)CCO3)cc1	?	2.1	14.6µM*	-2.0%	1.5%	-1.7%
Cc1ccc(CNCc2c(C(=O)O)n(Cc3ccccc3C)c3cc(C)ccc23)cc1	?	nt	7.31µM*	3.1%	nt	10.1%
C#CC1(O)C=CC2C3CCC4=CC(=O)CCC4C3CCC21CC (stereo unspecified)	?	-8.1	?	-13.0%	5.2%	-27.9%
CCCC(C)CC1(CCO)C(=O)NC(=S)NC1=O (stereo unspecified)	-13.3%	17.0	-5.6%	8.2%	-1.3%	-3.0%
Cc1ccnc2c1NC(=O)c1cccnc1N2C1CC1	6.51µM*!	5.2	8.2µM*!	-2.4%	-0.9%	-4.2%
CC(C)(C)NC[C@@H](O)COc1cccc2[nH]c(C#N)cc12	23.0%	nt	-24.3%	nt	nt	nt
C=CC1CN2CCC1CC2[C@@H](OC(=O)c1ccc(OC)cc1)c1ccnc2ccccc12 (stereo partly specified)	?	?	?	?	-0.4%	-30.2%
CC(=O)[C@@]1(O)CC[C@H]2[C@@H]3C[C@H](C)C4=CC(=O)CC[C@]4(C)[C@H]3CC[C@@]21C	?	?	29.1µM*	-12.1%	-7.9%	-64.8%
O=C1/C(=C\c2ccccc2)C[C@@]2(O)[C@H]3Cc4ccc(O)c5c4[C@@]2(CCN3CC2CC2)[C@H]1O5	2.06µM*	nt	2.06µM*	nt	nt	nt
COC(=O)c1ccc(N=C(c2ccccc2)c2c(O)n(C)c(=O)n(C)c2=O)cc1	?	-6.8	23.1µM*	28.3%	-1.0%	21.2%
COc1cc(OC)c(OC)cc1/C=C1/C(=O)NC(=O)N(Cc2ccccc2)C1=O	-0.9%	-15.7	?	2.0%	7.5%	-15.1%
CN[C@@H]1C[C@H](c2ccc(Cl)c(Cl)c2)c2ccccc21	8.41µM*	nt	9.44µM*	nt	nt	nt
CC(=O)N1CCCc2cc(S(=O)(=O)N3CCCC(C(=O)Nc4cccc(F)c4)C3)ccc21 (stereo unspecified)	?	2.1	?	?	-2.7%	2.3%
Brc1ccccc1Cn1c(-c2cncs2)nc2ccccc21	?	5.3	16.4µM*	-3.0%	2.7%	-23.5%
O=[N+]([O-])c1ccc(NCCCN2CCOCC2)nc1	6.7%	12.9	-3.6%	10.0%	-3.8%	7.9%
Cc1c(C(=O)N2CCC(Cc3ccccc3)CC2)sc2ncnc(N3CCC(C)CC3)c12	20.6µM*	-1.8	?	-19.3%	-6.3%	14.1%
COc1ccc2c3c([nH]c2c1)C(C)=NCC3	?	-83.8*	18.4µM*!	7.0%	8.9%	-8.8%
c1ccc(C2(N3CCCCC3)CCCCC2)cc1	2.9%	14.8	-17.9%	11.7%	2.7%	1.5%
COc1ccc(CCN)cc1O	-24.9%	-0.4	-20.5%	-0.7%	3.2%	-1.8%
SMILES	TDP1 cell CPT	IL-1B inflam inh	DT40 TDP1 no CPT	TGFb inhibitor	S-ASM inh	HepG2 viability
CCOC(=O)c1ccc(N=C(c2ccccc2)c2c(O)n(C)c(=O)n(C)c2=O)cc1	2.91µM*	nt	7.31µM*	-6.7%	-0.7%	-1.9%
c1ccc2c3c(ccc2c1)OCC1CONC31 (stereo unspecified)	3.4%	-11.5	6.3%	19.6%	2.4%	-0.5%
CC(=O)NC(Cc1ccc(N(CCCl)CCCl)cc1)C(=O)NCC(=O)NCC(=O)O (stereo unspecified)	6.51µM*	4.3	10.3µM*	11.4%	3.9%	8.4%
CC(Cc1ccccc1)NC(N)=O (stereo unspecified)	0.3%	9.4	-6.5%	10.5%	2.5%	-1.4%
CC(C(=O)c1c[nH]c2ccccc12)N1CCc2ccccc2C1 (stereo unspecified)	16.4µM*	25.5	?	-3.1%	-0.3%	-37.9%
CCc1ccc(C2C(C(=O)Nc3ccccc3OC)=C(C)Nc3nc(SCc4ccccc4)nn32)cc1 (stereo unspecified)	4.11µM*	nt	3.66µM*	-15.1%	nt	-16.9%
Cc1ccccc1OCCCn1cc(C(=O)C(=O)N2CCOCC2)c2ccccc21	?	-2.7	?	-12.0%	-1.7%	-12.6%
O=C(c1c[nH]cc1-c1ccccc1)c1cccc2ccccc12	18.4µM*	-14.8	14.6µM*	26.8%	-2.3%	-29.9%
COC(=O)C1=C(c2ccc(OC(F)(F)F)cc2)C[C@@H]2CC[C@H]1N2C(=O)NC1CCCCC1	?	-14.0	16.4µM*	?	-13.7%	-14.1%
O=C(NCC1=C(c2cccc3ccccc23)C[C@@H]2CC[C@H]1N2Cc1ccco1)c1cccnc1	?	-4.6	?	5.9%	nt	-32.1%
Nc1nonc1C(=O)N/N=C/c1ccc([N+](=O)[O-])o1	7.31µM*	-87.2*	9.2µM*	15.8µM*	-3.8%	-90.2%
